Measured values reported in the supplement of paper PMC11732987, “Enantioselective OTUD7B fragment discovery through chemoproteomics screening and high-throughput optimisation” (Communications Chemistry, 2025).

compound: COc1cccc(CN(C)C(=O)CCl)c1; assay: log2 ratio of Biotin-Ahx-Ub-VS probe labelling (compound/DMSO); higher = less target engagement, active = hit call of the paper (q ≤ 0.05, log2 ratio ≤ -1); settings: compound concentration: 50uM; treatment time: 3 h
Description: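 Round 2 competitive ABPP in HEK293T lysate. Compounds were tested at 50 and 200 µM for 3 h, followed by Biotin-Ahx-Ub-VS enrichment and diaPASEF LC-MS/MS. Values are the average log2 ratio (compound/DMSO) from an unpaired t-test (n=3 treated, n=26 DMSO).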

UniProt Q9H9J4, sequence (Q9H9J4 whole entry): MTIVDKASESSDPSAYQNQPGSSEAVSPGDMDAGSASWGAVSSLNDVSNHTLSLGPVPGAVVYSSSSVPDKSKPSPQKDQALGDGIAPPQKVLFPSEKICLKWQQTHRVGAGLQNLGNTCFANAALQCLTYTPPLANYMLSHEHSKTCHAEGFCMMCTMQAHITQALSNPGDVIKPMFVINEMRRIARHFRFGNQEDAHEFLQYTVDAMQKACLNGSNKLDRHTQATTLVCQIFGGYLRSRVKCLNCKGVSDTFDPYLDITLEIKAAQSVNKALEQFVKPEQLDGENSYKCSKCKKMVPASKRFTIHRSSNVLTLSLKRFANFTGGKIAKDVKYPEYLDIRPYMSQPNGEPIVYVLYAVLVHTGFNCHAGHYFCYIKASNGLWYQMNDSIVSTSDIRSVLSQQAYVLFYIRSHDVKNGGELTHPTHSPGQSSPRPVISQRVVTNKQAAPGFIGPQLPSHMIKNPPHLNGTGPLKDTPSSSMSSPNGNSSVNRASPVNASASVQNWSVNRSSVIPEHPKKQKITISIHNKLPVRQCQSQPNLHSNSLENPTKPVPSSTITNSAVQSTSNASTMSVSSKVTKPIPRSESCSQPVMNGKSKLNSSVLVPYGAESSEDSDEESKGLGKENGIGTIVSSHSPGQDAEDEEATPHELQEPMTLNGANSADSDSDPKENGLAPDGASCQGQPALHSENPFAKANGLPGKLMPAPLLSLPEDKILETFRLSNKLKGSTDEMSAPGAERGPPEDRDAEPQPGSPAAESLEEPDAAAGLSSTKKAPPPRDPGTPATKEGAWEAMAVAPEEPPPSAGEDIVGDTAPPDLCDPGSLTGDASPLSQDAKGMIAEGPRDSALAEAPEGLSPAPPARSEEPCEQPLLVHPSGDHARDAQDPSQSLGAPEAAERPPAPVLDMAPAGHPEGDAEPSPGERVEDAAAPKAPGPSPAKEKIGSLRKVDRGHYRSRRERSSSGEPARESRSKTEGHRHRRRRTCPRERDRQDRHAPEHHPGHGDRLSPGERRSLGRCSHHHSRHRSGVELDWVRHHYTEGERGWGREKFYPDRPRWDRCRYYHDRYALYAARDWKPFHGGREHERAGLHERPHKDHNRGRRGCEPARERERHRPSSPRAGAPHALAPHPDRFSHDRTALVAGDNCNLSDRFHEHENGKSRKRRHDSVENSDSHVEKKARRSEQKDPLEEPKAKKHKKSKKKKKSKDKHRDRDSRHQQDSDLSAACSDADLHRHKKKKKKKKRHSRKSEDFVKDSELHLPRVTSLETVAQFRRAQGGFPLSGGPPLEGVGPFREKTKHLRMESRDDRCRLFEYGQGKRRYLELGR
UniProt Q8TE49, sequence (Q8TE49 whole entry): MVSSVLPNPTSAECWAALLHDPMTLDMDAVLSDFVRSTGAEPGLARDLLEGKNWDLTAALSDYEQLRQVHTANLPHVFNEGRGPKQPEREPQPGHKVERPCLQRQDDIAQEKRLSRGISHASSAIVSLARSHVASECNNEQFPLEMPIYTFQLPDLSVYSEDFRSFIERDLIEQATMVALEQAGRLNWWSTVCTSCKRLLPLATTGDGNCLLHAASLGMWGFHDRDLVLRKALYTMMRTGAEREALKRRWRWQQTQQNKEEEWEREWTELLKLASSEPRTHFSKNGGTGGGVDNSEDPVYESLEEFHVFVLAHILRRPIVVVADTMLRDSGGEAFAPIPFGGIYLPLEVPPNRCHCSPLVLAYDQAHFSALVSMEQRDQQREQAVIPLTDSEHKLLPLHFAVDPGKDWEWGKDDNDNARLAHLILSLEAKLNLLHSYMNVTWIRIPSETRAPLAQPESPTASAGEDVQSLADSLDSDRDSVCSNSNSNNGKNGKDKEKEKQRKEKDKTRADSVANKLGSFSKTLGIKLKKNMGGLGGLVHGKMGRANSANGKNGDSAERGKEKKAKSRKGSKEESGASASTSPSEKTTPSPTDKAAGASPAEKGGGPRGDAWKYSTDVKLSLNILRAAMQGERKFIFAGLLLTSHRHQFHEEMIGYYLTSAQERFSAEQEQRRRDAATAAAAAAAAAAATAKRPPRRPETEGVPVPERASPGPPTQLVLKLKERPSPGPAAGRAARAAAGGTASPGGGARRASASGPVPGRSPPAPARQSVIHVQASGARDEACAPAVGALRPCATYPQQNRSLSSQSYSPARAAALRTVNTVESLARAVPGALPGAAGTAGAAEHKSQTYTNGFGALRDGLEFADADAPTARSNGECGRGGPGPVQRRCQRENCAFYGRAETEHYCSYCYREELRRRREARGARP
UniProt Q9UPU5, sequence (Q9UPU5 whole entry): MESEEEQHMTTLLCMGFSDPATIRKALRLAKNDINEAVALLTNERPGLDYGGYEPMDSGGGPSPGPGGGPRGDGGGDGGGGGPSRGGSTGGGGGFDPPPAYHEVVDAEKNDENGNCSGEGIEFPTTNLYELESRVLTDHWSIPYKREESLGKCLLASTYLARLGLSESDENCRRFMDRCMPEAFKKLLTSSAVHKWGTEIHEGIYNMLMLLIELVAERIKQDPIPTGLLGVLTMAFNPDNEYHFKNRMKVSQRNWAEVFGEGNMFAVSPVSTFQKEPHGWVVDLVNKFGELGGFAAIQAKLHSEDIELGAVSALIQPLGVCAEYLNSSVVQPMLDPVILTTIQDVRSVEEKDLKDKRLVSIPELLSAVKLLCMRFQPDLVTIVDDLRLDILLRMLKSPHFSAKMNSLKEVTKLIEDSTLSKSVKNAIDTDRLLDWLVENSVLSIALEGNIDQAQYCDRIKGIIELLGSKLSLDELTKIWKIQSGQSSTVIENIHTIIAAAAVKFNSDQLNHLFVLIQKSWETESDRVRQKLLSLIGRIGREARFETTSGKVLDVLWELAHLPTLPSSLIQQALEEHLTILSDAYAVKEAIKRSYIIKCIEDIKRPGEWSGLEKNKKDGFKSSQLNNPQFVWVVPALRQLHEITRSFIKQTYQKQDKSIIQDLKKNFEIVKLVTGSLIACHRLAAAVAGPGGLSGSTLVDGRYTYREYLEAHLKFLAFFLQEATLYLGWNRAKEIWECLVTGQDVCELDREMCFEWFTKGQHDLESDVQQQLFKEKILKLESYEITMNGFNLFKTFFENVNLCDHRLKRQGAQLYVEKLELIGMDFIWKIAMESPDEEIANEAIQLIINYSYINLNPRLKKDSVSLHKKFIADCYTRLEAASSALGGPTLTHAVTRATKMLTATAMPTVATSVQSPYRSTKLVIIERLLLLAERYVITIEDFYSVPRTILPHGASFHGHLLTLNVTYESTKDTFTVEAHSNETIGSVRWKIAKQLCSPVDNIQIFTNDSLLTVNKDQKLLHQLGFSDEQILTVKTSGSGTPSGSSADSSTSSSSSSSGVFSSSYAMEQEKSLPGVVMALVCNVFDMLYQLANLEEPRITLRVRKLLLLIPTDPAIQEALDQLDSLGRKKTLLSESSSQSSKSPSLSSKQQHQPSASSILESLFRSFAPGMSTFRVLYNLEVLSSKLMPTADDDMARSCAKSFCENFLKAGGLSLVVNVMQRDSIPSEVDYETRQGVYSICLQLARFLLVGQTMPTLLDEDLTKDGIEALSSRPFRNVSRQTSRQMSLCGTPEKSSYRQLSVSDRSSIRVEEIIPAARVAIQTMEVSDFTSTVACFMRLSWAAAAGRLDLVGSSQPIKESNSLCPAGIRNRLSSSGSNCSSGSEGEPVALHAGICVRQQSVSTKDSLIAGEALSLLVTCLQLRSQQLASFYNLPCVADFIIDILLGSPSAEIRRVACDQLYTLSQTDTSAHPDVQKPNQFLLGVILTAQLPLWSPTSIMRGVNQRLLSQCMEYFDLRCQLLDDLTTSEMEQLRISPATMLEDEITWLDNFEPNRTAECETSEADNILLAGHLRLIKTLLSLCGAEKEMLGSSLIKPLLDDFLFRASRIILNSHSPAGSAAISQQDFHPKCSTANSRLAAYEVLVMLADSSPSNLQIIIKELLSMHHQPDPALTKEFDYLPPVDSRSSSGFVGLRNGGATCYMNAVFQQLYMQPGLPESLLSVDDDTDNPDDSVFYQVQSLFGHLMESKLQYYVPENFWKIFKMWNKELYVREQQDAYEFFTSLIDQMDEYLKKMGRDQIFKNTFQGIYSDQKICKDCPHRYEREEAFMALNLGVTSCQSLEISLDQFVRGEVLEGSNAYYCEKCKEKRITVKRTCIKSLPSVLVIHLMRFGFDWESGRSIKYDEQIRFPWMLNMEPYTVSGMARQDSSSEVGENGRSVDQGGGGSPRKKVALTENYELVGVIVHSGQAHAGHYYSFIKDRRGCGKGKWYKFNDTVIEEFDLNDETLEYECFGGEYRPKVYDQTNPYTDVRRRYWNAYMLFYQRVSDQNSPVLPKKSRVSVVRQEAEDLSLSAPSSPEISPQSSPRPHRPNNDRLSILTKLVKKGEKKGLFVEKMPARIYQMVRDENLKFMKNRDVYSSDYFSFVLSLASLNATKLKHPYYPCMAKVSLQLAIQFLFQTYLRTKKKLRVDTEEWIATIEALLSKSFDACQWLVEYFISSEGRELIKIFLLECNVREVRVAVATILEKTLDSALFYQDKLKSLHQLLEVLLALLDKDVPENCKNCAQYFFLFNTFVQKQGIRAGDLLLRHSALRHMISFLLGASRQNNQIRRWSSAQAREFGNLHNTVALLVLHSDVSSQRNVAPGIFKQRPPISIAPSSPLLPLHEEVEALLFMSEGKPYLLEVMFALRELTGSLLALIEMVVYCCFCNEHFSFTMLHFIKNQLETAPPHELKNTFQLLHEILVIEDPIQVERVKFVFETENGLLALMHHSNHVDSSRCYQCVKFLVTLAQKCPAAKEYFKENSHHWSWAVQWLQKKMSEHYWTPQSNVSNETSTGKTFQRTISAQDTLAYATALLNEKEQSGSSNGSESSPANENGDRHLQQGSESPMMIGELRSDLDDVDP

Target | log2 ratio of Biotin-Ahx-Ub-VS probe labelling
USP24 (UniProt Q9UPU5) | 0.0304 (inactive)
USP19 (UniProt O94966) | -0.209 (inactive)
USP42 (UniProt Q9H9J4) | 0.0563 (inactive)
USP28 (UniProt Q96RU2) | -0.0726 (inactive)
FAM105A (UniProt Q9NUU6) | -0.133 (inactive)
UniProt Q8TE49 | -0.097 (inactive)
OTUD7B (UniProt Q6GQQ9) | -0.372 (inactive)
USP34 (UniProt Q70CQ2) | -0.106 (inactive)

same assay, conditions: compound concentration: 200uM; treatment time: 3 h

Target | log2 ratio of Biotin-Ahx-Ub-VS probe labelling
USP24 (UniProt Q9UPU5) | -0.88 (inactive)
USP19 (UniProt O94966) | -0.661 (inactive)
USP42 (UniProt Q9H9J4) | 0.184 (inactive)
USP28 (UniProt Q96RU2) | -0.646 (inactive)
FAM105A (UniProt Q9NUU6) | 0.096 (inactive)
UniProt Q8TE49 | -0.652 (inactive)
OTUD7B (UniProt Q6GQQ9) | -0.803 (inactive)
USP34 (UniProt Q70CQ2) | -0.024 (inactive)
